In PubChem BioAssay (NCATS):
Inconclusive results are not listed. The source made the active and inactive calls. Calls follow the shape of the dose curve; as a rule, active = well fitted curve in the direction sought with a large enough effect; inconclusive = small, poorly fitted or top-dose-only effect, or another doubt; inactive = no such curve, though single readings can be large; an effect the other way counts as inactive or inconclusive.

What was measured:
[1] = qHTS of pediatric cancer cell lines to identify multiple opportunities for drug repurposing: Primary screen for U-2 OS cells (AID 1347096);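 also: plate controls were DMSO wells for no effect and bortezomib positive control wells for full effect; nearly all actives have a fitted effect of over 50% in size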
How it was run: (§1)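 Viability after 48 h compound treatment at 37C, 500-1,000 cells/well, read as ATP luminescence with CellTiter-Glo. Primary screens used 11-point (MIPE, 0.78 nM-46 µM) or 8-point (NPC, 0.59 nM-46 µM) final concentrations; follow-up screens used 11-point dilutions.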

[2] = qHTS of pediatric cancer cell lines to identify multiple opportunities for drug repurposing: Primary screen for Saos-2 cells (AID 1347097); also: % is scaled to controls: 0 for no effect and ±100 for the full control effect; nearly all actives have a fitted effect of over 40% in size
How it was run: (§2)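 CRCs from 8- or 11-point titrations (lowest final 0.59 nM NPC, 0.78 nM MIPE). Cell viability: CellTiter-Glo after 48 h incubation, 15 min room-temperature development, luminescence imaging.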

[3] = qHTS of pediatric cancer cell lines to identify multiple opportunities for drug repurposing: Primary screen for SK-N-SH cells (AID 1347098);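 also: DMSO served as neutral control and bortezomib at 2.3 µM as positive control; % is scaled to controls: 0 for no effect and ±100 for the full control effect; nearly all actives have a fitted effect of over 65% in size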
How it was run: (§3)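 Cells (500-1,000/well) rested 5 h, then received compounds for 48 h; metabolically active cells were measured by CellTiter-Glo luminescence. Final concentrations spanned up to 46 µM (MIPE, 11-point) or 0.59 nM-46 µM (NPC, 8-point) in primary screens, 11-point in follow-ups.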

[4] = qHTS of pediatric cancer cell lines to identify multiple opportunities for drug repurposing: Primary screen for NB1643 cells (AID 1347099);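 also: plate controls were DMSO neutral control for no effect and bortezomib positive control for full effect; nearly all actives have a fitted effect of over 50% in size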
How it was run: as §2

[5] = qHTS of pediatric cancer cell lines to identify multiple opportunities for drug repurposing: Primary screen for LAN-5 cells (AID 1347100);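 also: plate controls were DMSO neutral control for no effect and bortezomib positive control for full effect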
How it was run: as §1

[6] = qHTS of pediatric cancer cell lines to identify multiple opportunities for drug repurposing: Primary screen for BT-12 cells (AID 1347101);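 also: plate controls were DMSO for no effect and bortezomib positive control for full effect; nearly all actives have a fitted effect of over 25% in size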
How it was run: as §3

[7] = qHTS of pediatric cancer cell lines to identify multiple opportunities for drug repurposing: Primary screen for Rh18 cells (AID 1347102); also: % is scaled to controls: 0 for no effect and ±100 for the full control effect; nearly all actives have a fitted effect of over 65% in size
How it was run: as §1

[8] = qHTS of pediatric cancer cell lines to identify multiple opportunities for drug repurposing: Primary screen for OHS-50 cells (AID 1347103);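 also: plate controls were DMSO neutral control for no effect and bortezomib positive control for full effect; nearly all actives have a fitted effect of over 40% in size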
How it was run: as §3

[9] = qHTS of pediatric cancer cell lines to identify multiple opportunities for drug repurposing: Primary screen for RD cells (AID 1347104);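 also: plate controls were DMSO for no effect and bortezomib for full effect; nearly all actives have a fitted effect of over 55% in size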
How it was run: as §2

[10] = qHTS of pediatric cancer cell lines to identify multiple opportunities for drug repurposing: Primary screen for MG 63 (6-TG R) cells (AID 1347105); also: % is scaled to controls: 0 for no effect and ±100 for the full control effect; nearly all actives have a fitted effect of over 50% in size
How it was run: as §2

CC1(c2ccccc2)OC(C(=O)O)=CC1=O (stereo not given)
inactive: outcome [1] | outcome [2] | outcome [3] | Potency [4] | outcome [5] | outcome [6] | outcome [7] | outcome [8] | outcome [9] | outcome [10]

O=C(O)CNC(=O)c1ccccc1I
inactive: outcome [1] | outcome [2] | outcome [3] | Potency [4] | outcome [5] | outcome [6] | outcome [7] | outcome [8] | outcome [9] | outcome [10]

COC(=O)c1ccccc1C(=O)c1ccc(OCCN2CCCCC2)cc1
inactive: outcome [1] | outcome [2] | outcome [3] | Potency [4] | outcome [5] | outcome [6] | outcome [7] | outcome [8] | outcome [9] | outcome [10]

NC(N)=NCCN1CCCCCCC1
inactive: activity change, negative = cytotoxic [1] 9.69% [at 0.597 µM] | activity change, negative = cytotoxic [2] 2.27% [at 0.597 µM] | activity change, negative = cytotoxic [3] -2% [at 0.741 µM] | activity change, negative = cytotoxic [4] 6.64% [at 0.597 µM] | activity change, negative = cytotoxic [5] 4.87% [at 0.597 µM] | activity change, negative = cytotoxic [6] 7.77% [at 0.745 µM] | activity change, negative = cytotoxic [7] 6.63% [at 0.597 µM] | activity change, negative = cytotoxic [8] 7.69% [at 0.73 µM] | activity change, negative = cytotoxic [9] 3.85% [at 0.597 µM] | activity change, negative = cytotoxic [10] 7.08% [at 0.597 µM]

CC(=O)Oc1cccc(C)c1
inactive: outcome [1] | outcome [2] | outcome [3] | Potency [4] | outcome [5] | outcome [6] | outcome [7] | outcome [8] | outcome [9] | outcome [10]

CCN(CC)CCOC(=O)C(c1ccccc1)c1ccccc1
inactive: outcome [1] | outcome [2] | outcome [3] | Potency [4] | outcome [5] | outcome [6] | outcome [7] | outcome [8] | outcome [9] | outcome [10]

CCCCCCCCCCCCCCCCN
inactive: outcome [1] | outcome [2] | outcome [3] | Potency [4] | outcome [5] | outcome [6] | outcome [7] | outcome [8] | outcome [9] | outcome [10]

CC(C)(C)NCC(O)COc1cccc2c1CCC(=O)N2 (stereo not given)
inactive: outcome [1] | outcome [2] | outcome [3] | Potency [4] | outcome [5] | outcome [6] | outcome [7] | outcome [8] | outcome [9] | outcome [10]

CC(=O)Nc1ccc(C(=O)O)cc1
inactive: outcome [1] | outcome [2] | outcome [3] | Potency [4] | outcome [5] | outcome [6] | outcome [7] | outcome [8] | outcome [9] | outcome [10]

Cn1c(=O)c2c(ncn2CCO)n(C)c1=O
inactive: outcome [1] | outcome [2] | outcome [3] | Potency [4] | outcome [5] | outcome [6] | outcome [7] | outcome [8] | outcome [9] | outcome [10]

C[N+]1(C)CCCC(OC(=O)C(O)(c2ccccc2)c2ccccc2)C1 (stereo not given)
inactive: outcome [1] | outcome [2] | outcome [3] | Potency [4] | outcome [5] | outcome [6] | outcome [7] | outcome [8] | outcome [9] | outcome [10]

CC(C)CCOC(=O)c1ccc(N(C)C)cc1
inactive: outcome [1] | outcome [2] | outcome [3] | Potency [4] | outcome [5] | outcome [6] | outcome [7] | outcome [8] | outcome [9] | outcome [10]

NS(=O)(=O)c1cc(C2(O)NC(=O)c3ccccc32)ccc1Cl (stereo not given)
inactive: outcome [1] | outcome [2] | outcome [3] | Potency [4] | outcome [5] | outcome [6] | outcome [7] | outcome [8] | outcome [9] | outcome [10]

CO[C@@]1(NC(=O)C(C(=O)O)c2ccc(O)cc2)C(=O)N2C(C(=O)O)=C(CSc3nnnn3C)CO[C@@H]21 (stereo not given in full)
inactive: outcome [1] | outcome [2] | outcome [3] | Potency [4] | outcome [5] | outcome [6] | outcome [7] | outcome [8] | outcome [9] | outcome [10]

O=c1[nH]c2cc(C(F)(F)F)c(N3CCOCC3)cc2n(CP(=O)(O)O)c1=O
inactive: outcome [1] | outcome [2] | outcome [3] | Potency [4] | outcome [5] | outcome [6] | outcome [7] | outcome [8] | outcome [9] | outcome [10]

COc1ccccc1OC(=O)Oc1ccccc1OC
inactive: outcome [1] | outcome [2] | outcome [3] | Potency [4] | outcome [5] | outcome [6] | outcome [7] | outcome [8] | outcome [9] | outcome [10]

O=C(O)Cc1ccc(CCNS(=O)(=O)c2ccc(Cl)cc2)cc1
inactive: outcome [1] | outcome [2] | outcome [3] | Potency [4] | outcome [5] | outcome [6] | outcome [7] | outcome [8] | outcome [9] | outcome [10]

CC(=O)N1C[C@H](O)C[C@H]1C(=O)O
inactive: outcome [1] | outcome [2] | outcome [3] | Potency [4] | outcome [5] | outcome [6] | outcome [7] | outcome [8] | outcome [9] | outcome [10]

CC(=O)SC[C@@H](Cc1ccccc1)C(=O)NCC(=O)OCc1ccccc1
inactive: outcome [1] | outcome [2] | outcome [3] | Potency [4] | outcome [5] | outcome [6] | outcome [7] | outcome [8] | outcome [9] | outcome [10]

OCCN1C[C@H](O)[C@@H](O)[C@H](O)[C@H]1CO
inactive: outcome [1] | outcome [2] | outcome [3] | Potency [4] | outcome [5] | outcome [6] | outcome [7] | outcome [8] | outcome [9] | outcome [10]

O=C(O)/C=C/c1ccc(Cn2ccnc2)cc1
inactive: outcome [1] | outcome [2] | outcome [3] | Potency [4] | outcome [5] | outcome [6] | outcome [7] | outcome [8] | outcome [9] | outcome [10]

CCOC(=O)c1cccnc1
inactive: outcome [1] | outcome [2] | outcome [3] | Potency [4] | outcome [5] | outcome [6] | outcome [7] | outcome [8] | outcome [9] | outcome [10]

OCC(O)CS (stereo not given)
inactive: outcome [1] | outcome [2] | outcome [3] | Potency [4] | outcome [5] | outcome [6] | outcome [7] | outcome [8] | outcome [9] | outcome [10]
